Screens (PubChem BioAssay)
HP1b binding inh: HTS for Inhibitors of HP1-beta Chromodomain Interactions with Methylated Histone Tails; Chromobox protein homolog 1 (Homo sapiens), P83916; Potency, µM (top dose mostly 114 µM), hits mostly inhibitors; actives 0.56% (n = 390,000); AlphaScreen HP1-beta / biotin-H3K9me3 peptide binding; AID 540317, 2011; also: nearly all actives have a fitted effect of over 70% in size
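HP1-beta protein (50 nM final) preincubated 30 min at room temperature with biotinylated H3(1-18)K9me3 peptide (50 nM) in PBS pH 7.4, 0.01% Tween-20, then compound added for 30 min. AlphaScreen streptavidin donor/nickel chelate acceptor beads (10 ug/mL final), 30 min dark, luminescence read.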
Sfp inh: qHTS Assay for Inhibitors of Bacillus subtilis Sfp phosphopantetheinyl transferase (PPTase); Potency, µM, most hits filed as inhibitors; Biochemical Sfp PPTase activity, qHTS; actives 3.5% (n = 310,000); 4'-phosphopantetheinyl transferase ffp (Bacillus subtilis), Q9F4F7;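 also: the enzyme is Sfp with the accession as filed and its product quenches rhodamine fluorescence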
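Fluorescence-quenching assay with 15 nM Sfp, 5 uM rhodamine-CoA and 12.5 uM BHQ-2-labelled ybbR peptide in pH 7.6 Hepes/MgCl2 buffer. Enzyme was pre-incubated with compound for 15 min at room temperature. Rate was taken from the 30-min fluorescence change (525/598 nm).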
TDP1 inh: qHTS Assay for Inhibitors of Tyrosyl-DNA Phosphodiesterase (TDP1) | actives 0.28% (n = 350,000) | recombinant TDP1, AlphaScreen DNA substrate cleavage | Potency, µM (highest dose often 130 µM), most hits filed as inhibitors | AID 485290, 2010 | Tyrosyl-DNA phosphodiesterase 1 (Homo sapiens), Q9NUW8; also: nearly all actives have a fitted effect of over 40% in size
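AlphaScreen read-out: signal falls as enzyme removes the 3' tyrosine-FITC from a 5'-biotinylated DNA oligo (15 nM, 5 min, RT). Enzyme was E. coli-made recombinant Tdp1 at 1 nM, exposed to compound for 15 min beforehand; beads 10 ug/ml, 10 min.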
JMJD2A Tudor inh: qHTS Assay for Inhibitors of JMJD2A-Tudor Domain | Lysine-specific demethylase 4A (Homo sapiens), O75164 | AlphaScreen JMJD2A-Tudor / H3K4me3 peptide binding | Potency, µM (highest dose often 114 µM), hits mostly inhibitors | actives 4.4% (n = 390,000) | AID 504339, 2011; also: nearly all actives have a fitted effect of over 50% in size
G9a block: qHTS Assay for Inhibitors of Histone Lysine Methyltransferase G9a. G9a H3K9 monomethylation, AlphaScreen, 2 h. Potency, µM (top dose mostly 102 µM), usual class: inhibitors. actives 8.8% (n = 350,000). AID 504332, 2011; also: nearly all actives have a fitted effect of over 75% in size
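Enzyme 20 nM + cpd, 15 min RT; add b-H3K9 pep 500 nM / SAM 20 uM; 2 h RT; anti-H3K9me1 Ab 0.5 ug/mL + SA donor / anti-rabbit acceptor beads 20 ug/mL each, 10 min; AlphaScreen read.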
BAZ2B inh: qHTS Assay for Inhibitors of BAZ2B. AID 504333, 2011. AlphaScreen BAZ2B-H3K14Ac peptide displacement. Bromodomain adjacent to zinc finger domain protein 2B (Homo sapiens), Q9UIF8. Potency, µM (series often up to 114 µM), usual class: inhibitors. actives 4.4% (n = 360,000); also: nearly all actives have a fitted effect of over 60% in size
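BAZ2B 50 nM plus b-H3(5-23)K14Ac 50 nM, PBS pH 7.4/0.01% Tween-20, 30 min RT; compound added (max 110 uM), 30 min RT; streptavidin donor/Ni-chelate acceptor beads 10 ug/mL final, 20 min dark; AlphaScreen read.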
Each line names hits and unclear results; the compound was inactive in the other large screens; ! = not confirmed by another sample. An excerpt weighted towards active compounds, which were near 12% of everything screened. Calls follow the shape of the dose curve; as a rule, active = well fitted curve in the direction sought with a large enough effect; inconclusive = small, poorly fitted or top-dose-only effect, or another doubt; inactive = no such curve, though single readings can be large; an effect the other way counts as inactive or inconclusive.

O=C(O)c1ccccc1C(=O)Nc1ccc(-n2ccc(C(F)(F)F)n2)cc1	G9a block 79µM
O=C(Nc1nc(-c2ccc(F)cc2)cs1)c1cccc(N2C(=O)CCC2=O)c1	none
CCN(CC)C(=O)c1sc2c(c1C)c(=O)n(-c1ccc(C)c(C)c1)c(=O)n2Cc1cc(=O)n2c(C)cccc2n1	none (no result: Sfp inh)
Cc1nn(-c2nnc(C)c(=O)[nH]2)c(C)c1SCC(=O)Nc1ccc(F)cc1	Sfp inh 32µM, JMJD2A Tudor inh 32µM, G9a block inconclusive, BAZ2B inh 50µM
Cc1ccccc1N(C)S(=O)(=O)c1nnc(NC(=O)c2ccccc2F)s1	JMJD2A Tudor inh 45µM!, G9a block 4µM!, BAZ2B inh 14µM!
Cc1cc(F)ccc1NC(=O)CN(C)S(=O)(=O)c1ccc(C(=O)N2CCOCC2)s1	none (no result: Sfp inh)
CCCCS(=O)(=O)Nc1ccc2c(c1)ncn2C1CCCCC1	none
O=C(NCCc1ccc(F)cc1)Nc1ccc([N+](=O)[O-])cc1	G9a block inconclusive
CN(C)c1cccc(C(=O)OCC(=O)N(C)c2ccccc2)c1	JMJD2A Tudor inh inconclusive, BAZ2B inh inconclusive
CCCC(=O)Nc1sc(C(=O)OC)c(C)c1C(N)=O	Sfp inh 28µM, G9a block 11µM
Cc1sc2ncn(CC(=O)N3CCN(c4ccc(Cl)cc4)CC3)c(=O)c2c1S(=O)(=O)N1CCN(c2ncccn2)CC1	none (no result: Sfp inh)
O=C1CCCCCN1C(=O)c1ccccc1	none (no result: Sfp inh, TDP1 inh, G9a block, BAZ2B inh)
COc1ccc(C(=O)NCC(c2ccc3c(c2)OCO3)N2CCN(C)CC2)cc1 (stereo not given)	none (no result: Sfp inh)
C=CCSC1=N/C(=C\c2cc(OCC)c(OC(C)=O)c([N+](=O)[O-])c2)C(=O)S1	HP1b binding inh 28.2µM, Sfp inh 56.2µM, JMJD2A Tudor inh 17.8µM, G9a block 12.6µM, BAZ2B inh 35.5µM
O=C(CN1C(=O)C2(OCCO2)c2ccccc21)c1ccc(Br)cc1	G9a block 39.8µM
CCOC(=O)c1ccc(NC(=O)c2nc[nH]c2C(=O)N(C)Cc2ccccc2)cc1	none
O=C(Nc1ccccc1)c1nc2ccccc2s1	none
Cc1cc(NN)nc(Cc2ccccc2)n1	Sfp inh 50.1µM (no result: TDP1 inh)
Cc1ccc(-c2cc(-c3ccc(C)o3)nc(N)c2C#N)cc1	HP1b binding inh inconclusive, Sfp inh 13µM, JMJD2A Tudor inh 32µM, G9a block 2µM, BAZ2B inh 71µM
O=C(C1=C(O)C(=O)N(CCOCCO)C1c1cccs1)c1cccs1 (stereo not given)	JMJD2A Tudor inh inconclusive, G9a block 44.7µM, BAZ2B inh inconclusive
CCOC(=O)Cn1c(=O)c2c(nc(N3CCOCC3)n2C)n(C)c1=O	none
Cc1cccc(-c2ocnc2C(=O)Nc2ccccc2NC(=O)c2ccccn2)c1	Sfp inh 45µM
CC(C)Cn1c(-c2csc3c2CCCC3)n[nH]c1=S	Sfp inh inconclusive, JMJD2A Tudor inh 79µM, G9a block 8.9µM, BAZ2B inh inconclusive
CC(C)CC(=O)Nc1ncc([N+](=O)[O-])s1	Sfp inh 35.5µM (no result: TDP1 inh, G9a block)
Cc1cc2nc3c(=O)n(C4CCCCC4)c(=O)[nH]c3nc2cc1N	G9a block 1.26µM
CCOC(=O)c1c(N)sc2c1C1CCN2CC1	G9a block 79.4µM
COC(=O)COc1ccc(C2C(C(=O)OC)=C(C)NC3=C2C(=O)c2ccccc23)cc1OC (stereo not given)	HP1b binding inh inconclusive, JMJD2A Tudor inh inconclusive, G9a block 13µM, BAZ2B inh 25µM (no result: Sfp inh, TDP1 inh)
COc1ccc(N2CCN(CC(=O)Nc3ccccc3C(=O)NCc3ccccc3)CC2)cc1	HP1b binding inh inconclusive, JMJD2A Tudor inh 56µM, G9a block inconclusive, BAZ2B inh 45µM (no result: Sfp inh)
